Screens as filed in PubChem BioAssay.
Rows were chosen to be rich in hits. Some 1.3% of all compounds tested hit in one or more screens of this group.
PI5P4K alpha inh: inhibitors of human PI5P4K alpha; P48426; PI5P4Kalpha enzyme, ADP-Glo luminescence, 60 min; active compounds read low; max response, %; hit rate 1.2% among 330,000; AID 652105; active means max response of -50% or lower; inconclusive means between -30% and -50%; inactive means -30% or higher; further: value at the top dose of about 77 µM; on the % scale 0 is the no-effect control and ±100 the full control effect
Target sequence (P48426 whole entry, looked up): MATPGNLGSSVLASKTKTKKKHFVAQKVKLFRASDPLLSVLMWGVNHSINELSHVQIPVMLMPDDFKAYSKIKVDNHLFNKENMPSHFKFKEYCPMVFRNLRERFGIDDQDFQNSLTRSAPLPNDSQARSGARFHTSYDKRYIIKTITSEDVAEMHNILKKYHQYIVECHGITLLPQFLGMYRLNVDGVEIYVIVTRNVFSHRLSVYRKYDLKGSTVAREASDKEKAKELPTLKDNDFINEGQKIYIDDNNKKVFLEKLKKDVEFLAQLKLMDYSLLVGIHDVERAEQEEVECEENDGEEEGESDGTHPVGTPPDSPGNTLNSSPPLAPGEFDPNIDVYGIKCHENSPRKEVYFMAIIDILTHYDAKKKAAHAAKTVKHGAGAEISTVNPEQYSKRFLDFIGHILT
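ADP-Glo luminescence end-point after a 60 min room-temperature kinase reaction. PI5P4Kalpha and substrate in HEPES pH 7.4 buffer with EGTA, 0.1% CHAPS and 5% DMSO; ATP at 5 microM final.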
GRP78 ERSR act: induces the endoplasmic reticulum stress response in human glioma cells; U87-MG GRP78 promoter luciferase reporter, 16 h; Potency, µM, without a hit: at the highest dose activation, most hits filed as activators; hit rate 0.02% among 420,000; further: potency means the concentration at half of the fitted maximal effect; series mostly up to about 76 µM; % of control where 0% means no effect; nearly all actives have a fitted effect of over 35% in size
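Stably transfected U87-MG human glioma cells carrying a GRP78-based luminescent sensor were seeded at 1000 cells/well, pin-dosed with compounds and incubated 16 h. Luciferase reagent was then added, and end-point luminescence was read after 10 min at room temperature.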
WRN helicase inh: blocks human WRN helicase. Q14191. WRN helicase unwinding, fluorescent forked duplex, kinetic. Potency, µM (top dose mostly 114 µM), without a hit: at the top dose activity change, negative = inhibition, usual class: inhibitors. hit rate 0.46% among 360,000. AID 651768; further: potency means the concentration at half of the fitted maximal effect; on the % scale 0 is the no-effect control and ±100 the full control effect; nearly all actives have a fitted effect of over 55% in size
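Screening of the MLSMR collection measured strand separation of a quenched forked DNA duplex (100 nM) by 20 nM WRN with 2 mM ATP, all final. Compounds were preincubated with enzyme 15 min at room temperature.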
Pin1 inh: inhibitors of human Pin1; Q13526; Pin1 FP peptide displacement, HiFluor488, 10 min; Potency, µM (top dose mostly 115 µM), for inactives: top-dose activity, negative = inhibition, hits mostly inhibitors; hit rate 0.009% among 390,000; active means well fitted inhibition curve with a large enough effect in the polarisation, with a control signal flat, not every such curve was filed as active; inconclusive means small, poorly fitted or top-dose-only effect, or effect the other way, or a change in a side signal; inactive means no such curve, though single readings can be large or run the other way; the % refers to the polarisation; further: potency means the concentration at half of the fitted maximal effect; on the % scale 0 is the no-effect control and ±100 the full control effect
Target sequence (Q13526 whole entry, looked up): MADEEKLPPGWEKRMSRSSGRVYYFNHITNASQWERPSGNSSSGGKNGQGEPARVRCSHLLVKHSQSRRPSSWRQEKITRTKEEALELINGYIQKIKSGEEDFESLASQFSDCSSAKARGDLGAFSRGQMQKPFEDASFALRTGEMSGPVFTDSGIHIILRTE
PGK inhibitor: T. brucei PGK inhibition | P07378 | PGK/GAPDH coupled, Kinase-Glo luminescence, 60 min | Potency, µM (top dose mostly 57.5 µM), for inactives: top-dose activity change, negative = inhibition, usual class: inhibitors | hit rate 0.043% among 380,000; further: potency means the concentration at half of the fitted maximal effect; on the % scale 0 is the no-effect control and ±100 the full control effect; nearly all actives have a fitted effect of over 60% in size
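Luminescent ATP detection (Kinase-Glo Plus) follows a 60-minute room-temperature incubation, with wells lacking PGK as controls. Buffer: 100 mM TEA (pH 7.6), 5 mM MgCl2, 0.01% Tween-20. Coupling enzyme GAPDH (100 nM final) supplies unstable 1,3-BPG in-well.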
FEN1 inh: human FEN1 inhibition. P39748. Recombinant FEN1 flap cleavage, fluorescence, 15 min. Potency, µM (doses to about 114 µM), without a hit: at the highest dose activity change, negative = inhibition, most hits filed as inhibitors. hit rate 0.35% among 390,000. AID 588795; further: potency means the concentration at half of the fitted maximal effect; on the % scale 0 is the no-effect control and ±100 the full control effect; nearly all actives have a fitted effect of over 65% in size
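Recombinant FEN1 (10 nM) was preincubated with pin-transferred compounds for 15 min at room temperature, then flap DNA substrate (50 nM final) was added. Plates were read at 0 and 15 min, and normalized concentration–response data were fitted to a four-parameter Hill equation.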
ADP-Glo interf: ADP-Glo luciferase interference, PI5P4K counter-screen; shares compounds with PI5P4K alpha inh; ADP-Glo detection counter-screen, luciferase luminescence, no enzyme; Potency, µM (doses to about 76.9 µM), without a hit: at the highest dose activity change, negative = inhibition, hits mostly inhibitors; 1,100 tested, under 10 active; AID 743285
The depositor's hits bear a star; [ ] = remark or other dose. Unless noted, the call rests on the fitted dose curve; in most records, active means well fitted curve in the direction sought with a large enough effect; inconclusive means small, poorly fitted or top-dose-only effect, or another doubt; inactive means no such curve, though single readings can be large; an effect the other way counts as inactive or inconclusive.

Screening CCOc1cccc(NC(=O)CSc2sc3c(O)cc(=O)[nH]c3c2C#N)c1 returned PI5P4K alpha inh -59.9*, GRP78 ERSR act -3.1%, WRN helicase inh -35.6%, Pin1 inh 6.0%, PGK inhibitor -4.3%, FEN1 inh -13.9% and ADP-Glo interf 1.4%.
`Cc1cccc(-n2c(SCC(N)=O)nc3c(c2=O)C2(CCCC2)Cc2ccccc2-3)c1` gave PI5P4K alpha inh -56.2*, GRP78 ERSR act -3.2%, WRN helicase inh -23.1%, Pin1 inh 4.0%, PGK inhibitor -13.9%, FEN1 inh -12.2% and ADP-Glo interf -4.1%.
`NC(=O)c1c(NC(=O)CN2CCCC2)sc2c1CCCC2` gave PI5P4K alpha inh -52.9*, GRP78 ERSR act 2.6%, WRN helicase inh -27.6%, Pin1 inh 3.7%, PGK inhibitor -8.4%, FEN1 inh 6.1% and ADP-Glo interf 2.9%.
CC(=O)c1sc2nc(-c3ccco3)ccc2c1N was read as PI5P4K alpha inh -61.4*, GRP78 ERSR act 3.4%, WRN helicase inh inconclusive, Pin1 inh inconclusive, PGK inhibitor -7.8%, FEN1 inh inconclusive and ADP-Glo interf 0.6%.
Screening N#Cc1c(SCC(=O)Nc2nccs2)sc2c(O)cc(=O)[nH]c12 returned PI5P4K alpha inh -94.5*, GRP78 ERSR act 5.4%, WRN helicase inh 56.2µM*, Pin1 inh inconclusive, PGK inhibitor -11.5%, FEN1 inh 44.7µM* and ADP-Glo interf 7.2%.
For Cc1ccc(N(CC(=O)NCc2ccco2)S(=O)(=O)c2ccccc2)cc1 the results were GRP78 ERSR act -2.7%, WRN helicase inh -2.7%, Pin1 inh -5.8%, PGK inhibitor -10.4% and FEN1 inh -16.7%.
Screening O=C(O)c1sccc1NC(=O)c1c(Cl)cccc1Cl returned PI5P4K alpha inh -55.3*, GRP78 ERSR act -2.1%, WRN helicase inh 2.4%, Pin1 inh -10.3%, PGK inhibitor -9.6%, FEN1 inh -1.5% and ADP-Glo interf 1.6%.
`CNC(=S)N/N=C/c1ccc(-c2cccc(C(=O)O)c2)o1` gave PI5P4K alpha inh inconclusive, GRP78 ERSR act -10.0%, WRN helicase inh -20.4%, Pin1 inh -14.4%, PGK inhibitor -10.8% and FEN1 inh 0.3%.
For COc1ccc(-c2cc(-c3ccc(O)cc3)nc(N)c2C#N)cc1 the results were PI5P4K alpha inh -7.2, GRP78 ERSR act 2.2%, WRN helicase inh -4.1%, Pin1 inh 25.0%, PGK inhibitor -0.9% and FEN1 inh 15.4%.
COC(=O)C1CCCCN1Cc1ccc2c(c1)CN(Cc1cn[nH]c1-c1ccc(F)cc1)CCO2 (stereo not given) was read as GRP78 ERSR act -3.4%.
For Cc1nc2cc(NC(=O)[C@@H]3C[C@@H](Sc4ccccn4)CN3Cc3ccccc3F)ccc2s1 the results were GRP78 ERSR act -2.7%.
`CCC1(C2CCN(C(=O)c3ccccc3C)CC2)NC(=O)N(CCc2scnc2C)C1=O` (stereo not given) gave GRP78 ERSR act -4.8%.
Nc1nc(Nc2cccc(Cl)c2)nc(NCc2ccco2)c1[N+](=O)[O-] was read as PI5P4K alpha inh -54.0*, GRP78 ERSR act -7.2%, WRN helicase inh inconclusive, Pin1 inh 14.0%, PGK inhibitor inactive, FEN1 inh -7.9% and ADP-Glo interf -2.3%.
`COc1cc2nc(COc3ccccc3[N+](=O)[O-])oc(=O)c2cc1OC` gave PI5P4K alpha inh -57.4*, GRP78 ERSR act -1.6%, WRN helicase inh -5.3%, Pin1 inh -1.2%, PGK inhibitor -12.8%, FEN1 inh 1.2% and ADP-Glo interf 1.6%.
`CC(NC(=O)c1ccco1)c1nnc2n1CCN(Cc1ccc(N(C)C)cc1)CC2` (stereo not given) gave GRP78 ERSR act -1.0%.
COc1ccccc1CC(=O)Nc1nc(-c2ccc(F)c(F)c2)cs1 was read as PI5P4K alpha inh 3.1, GRP78 ERSR act 1.1%, WRN helicase inh -20.2%, Pin1 inh inconclusive, PGK inhibitor 0.8% and FEN1 inh 0.5%.
Cc1cc(Oc2ccc(C#N)cc2)nc(NCc2ccccc2)n1 was read as PI5P4K alpha inh -51.1*, GRP78 ERSR act -5.3%, WRN helicase inh -18.9%, Pin1 inh -0.8%, PGK inhibitor -8.5%, FEN1 inh -15.2% and ADP-Glo interf 1.4%.
For COc1ccc(C(CC(=O)N2CCCCC2)c2c(OC)cc(OC)c3c(-c4ccccc4)cc(=O)oc23)cc1 (stereo not given) the results were PI5P4K alpha inh -80.8*, GRP78 ERSR act -3.2%, WRN helicase inh -9.3%[11.6 µM], Pin1 inh 10.6%, PGK inhibitor inconclusive, FEN1 inh -19.7% and ADP-Glo interf 4.5%.
For COc1ccc(Nc2ccc(Cl)cc2)c(C(=O)O)c1 the results were PI5P4K alpha inh -52.0*, GRP78 ERSR act -1.4%, WRN helicase inh -4.0%, Pin1 inh -9.2%, PGK inhibitor -10.9%, FEN1 inh 13.6% and ADP-Glo interf 2.4%.
Screening Cc1cccc2cc(CN(Cc3cccnc3)C(=S)NCCCN(C)C)c(=O)[nH]c12 returned PI5P4K alpha inh -52.9*, GRP78 ERSR act -6.9%, WRN helicase inh 15.4%, Pin1 inh 2.4%, PGK inhibitor -3.0%, FEN1 inh -10.3% and ADP-Glo interf -2.6%.
For CC(C)Cc1c(O)nc(SCC(=O)N2CCCCCC2)[nH]c1=O the results were PI5P4K alpha inh -50.3*, GRP78 ERSR act -3.3%, WRN helicase inh 1.5%, Pin1 inh -1.2%, PGK inhibitor 6.9%, FEN1 inh 14.6% and ADP-Glo interf 0.1%.
`CCCCC1=CC2=CC(=O)C(C)(OC(=O)C3CCCC3)C(=O)C2=CO1` (stereo not given) gave PI5P4K alpha inh -73.5*, GRP78 ERSR act 0.6%, WRN helicase inh inconclusive, Pin1 inh inconclusive, PGK inhibitor -10.4%, FEN1 inh inconclusive and ADP-Glo interf -8.9%.
`CC(=O)Nc1ccc(CNc2nc(NC(C)C)nc3cc(-c4ccccc4)sc23)cc1` gave GRP78 ERSR act -9.2%, WRN helicase inh 12.6%[57.1 µM] and ADP-Glo interf -1.6%.
`N#Cc1c(NC(=O)c2ccc(Cn3cc(Br)cn3)o2)sc2c1CCCCC2` gave PI5P4K alpha inh 2.2, GRP78 ERSR act 3.0%, WRN helicase inh -19.1%, Pin1 inh 44.8%, PGK inhibitor -6.5% and FEN1 inh -12.0%.
